# Measurements reported in PubChem BioAssay (NCI).
# The panel holds about 79,000 compounds, 15% with a hit somewhere; the sample as a whole holds those more often. Unmarked numbers belong to inactive results. Active and inactive are the calls of the source. Rule as the data show it: active = growth inhibition above about 70%; inactive = the rest.
# Key:
# [1] = NCI Yeast Anticancer Drug Screen. Data for the rad50 strain (AID 155);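 also: 0% = growth of vehicle-only cultures of the same strain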; conditions: S. cerevisiae rad50 strain growth inhibition, stronger effect = higher value
# Outline: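 A DNA repair-deficient yeast mutant serves as the test organism; compound-induced growth inhibition is calculated against vehicle-treated cells.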
# [2] = NCI Yeast Anticancer Drug Screen. Data for the mec2-1 strain (AID 157); conditions: S. cerevisiae mec2-1 strain, stronger effect = higher value
# Outline: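 Compounds were applied to mec2-1 yeast cells. Their growth was then compared with that of vehicle-treated cultures to give growth inhibition.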
# [3] = NCI Yeast Anticancer Drug Screen. Data for the sgs1 mgt1 strain (AID 161);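 also: 0% = growth of cultures given vehicle only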; conditions: S. cerevisiae sgs1 mgt1 strain, stronger effect = higher value
# Outline: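 Percent growth inhibition was derived by comparing compound-exposed mutant yeast with vehicle-exposed cultures. The strain carries alterations in DNA damage repair.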
# [4] = NCI Yeast Anticancer Drug Screen. Data for the cln2 rad14 strain (AID 165);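 also: 0% = growth equal to vehicle treated cultures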; conditions: S. cerevisiae cln2 rad14 strain, stronger effect = higher value
# Outline: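 Strain: cln2 rad14 yeast, altered in cell cycle control and DNA damage repair. Read-out: growth inhibition vs vehicle.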
# [5] = NCI Yeast Anticancer Drug Screen. Data for the bub3 strain (AID 167); conditions: S. cerevisiae bub3 mutant strain, stronger effect = higher value
# Outline: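 Inhibition values come from growth of compound-treated mutant yeast normalised to vehicle-treated controls.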
# [6] = NCI Yeast Anticancer Drug Screen. Data for the mlh1 rad18 strain (AID 175); conditions: S. cerevisiae mlh1 rad18 strain growth inhibition, stronger effect = higher value
# Outline: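 A repair-deficient yeast strain is exposed to test compound, and growth is scored relative to vehicle-treated controls.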
# [7] = at 5.0 µM (retest, dose inferred, filed as 0.5)
# [8] = at 50.0 µM (retest, dose inferred, filed as 5.0)
Compound,"growth inhibition [1, 7]","growth inhibition [1, 8]",growth inhibition ([1]; at 50.0 µM),"growth inhibition [2, 7]","growth inhibition [2, 8]",growth inhibition ([2]; at 50.0 µM),"growth inhibition [3, 7]","growth inhibition [3, 8]",growth inhibition ([3]; at 50.0 µM),"growth inhibition [4, 7]","growth inhibition [4, 8]",growth inhibition ([4]; at 50.0 µM),"growth inhibition [5, 7]","growth inhibition [5, 8]",growth inhibition ([5]; at 50.0 µM),"growth inhibition [6, 7]","growth inhibition [6, 8]",growth inhibition ([6]; at 50.0 µM)
COc1cc(/C=C/c2ccc(OC)c(OC)c2)cc(OC)c1,-6%,10%,26.1%,-2%,26%,15.1%,-3%,68%,79% (active),-4%,16%,47.6%,1%,69%,66.9%,-3%,12%,59.5%
CC1=C(CO)C(=O)OC(C(C)C2CCC3C4CC5OC56C(O)C(N5CC5)=CC(=O)C6(C)C4CCC23C)C1 (configuration not stated),-7%,43%,76.8% (active),3%,49%,75.5% (active),-2%,42%,70.2% (active),23%,57%,28.9%,13%,77% (active),75.2% (active),-1%,78% (active),69.8%
CCOP(=O)(Oc1ccc([N+](=O)[O-])cc1)c1ccccc1C(C)C (configuration not stated),11%,49%,90.8% (active),25%,70% (active),90.8% (active),-11%,92% (active),95.6% (active),40%,34%,95.6% (active),12%,49%,96.8% (active),-11%,77% (active),96.7% (active)
O=C(O)Cc1ccc2c(c1)OCO2.[Ag],99% (active),93% (active),96% (active),99% (active),95% (active),97% (active),99% (active),94% (active),96.6% (active),99% (active),94% (active),90.2% (active),99% (active),93% (active),93.3% (active),99% (active),93% (active),94.4% (active)
N#C[S-].[Nd+3].c1cnc2c(c1)ccc1cccnc12.c1cnc2c(c1)ccc1cccnc12.c1cnc2c(c1)ccc1cccnc12,91% (active),99% (active),93% (active),98% (active),100% (active),94.8% (active),98% (active),99% (active),94.2% (active),93% (active),98% (active),93.7% (active),98% (active),99% (active),93.2% (active),98% (active),99% (active),92.8% (active)
CCCOc1ccc(/C=C/[N+](=O)[O-])cc1N,58%,99% (active),99.2% (active),52%,99% (active),99.5% (active),78% (active),-8%,99.5% (active),17%,99% (active),98.9% (active),34%,99% (active),99.5% (active),49%,99% (active),99.3% (active)
Cc1cccc(C)c1NC(=O)/C(CC(=O)CC(c1ccccc1)c1c(O)c2ccccc2oc1=O)=N/O (configuration not stated),26%,60%,1.1%,20%,34%,-5.8%,13%,55%,-1.5%,28%,45%,-10.4%,35%,50%,4.85%,25%,43%,2.1%
O=[N+]([O-])/C=C/c1ccccc1,94% (active),99% (active),98% (active),85% (active),100% (active),99.2% (active),62%,99% (active),98% (active),64%,100% (active),98.3% (active),85% (active),99% (active),96.4% (active),71% (active),100% (active),98.1% (active)
Cc1ccccc1NC(=O)CBr,39%,98% (active),98.5% (active),12%,99% (active),98.6% (active),37%,99% (active),99.3% (active),18%,98% (active),95.5% (active),-38%,99% (active),98.2% (active),37%,99% (active),98.3% (active)
